Reference: PubChem BioAssay (NCATS)
“And” between values parts separate entries of the source, which are not always exact repeats. Equal values may be shown once. Inconclusive results are not listed. Some structures have more than one record in an assay (separate samples or runs), and their calls can disagree. The source made the active and inactive calls. Unless noted, the call rests on the fitted dose curve; in most records, active means well fitted curve in the direction sought with a large enough effect; inconclusive means small, poorly fitted or top-dose-only effect, or another doubt; inactive means no such curve, though single readings can be large; an effect the other way counts as inactive or inconclusive.

Legend:
[1] = target: Cellular tumor antigen p53 (Homo sapiens) (UniProt P04637); experiment: Primary qHTS for small molecule compounds that upregulate eGFP-tagged delta133p53alpha (in N-terminal) cells. (AID 2060322); settings: NCI-H358 eGFP-delta133p53alpha fluorescence, 24 h; activation: stronger effect = higher value;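 further: cells pre-induced with doxycycline then dosed without doxycycline; series mostly up to about 56 µM; 0% = DMSO vehicle and 100% = reference activator; nearly all actives have a fitted effect of over 75% in size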
Cellular tumor antigen p53 (Homo sapiens), sequence (P04637 whole entry, looked up): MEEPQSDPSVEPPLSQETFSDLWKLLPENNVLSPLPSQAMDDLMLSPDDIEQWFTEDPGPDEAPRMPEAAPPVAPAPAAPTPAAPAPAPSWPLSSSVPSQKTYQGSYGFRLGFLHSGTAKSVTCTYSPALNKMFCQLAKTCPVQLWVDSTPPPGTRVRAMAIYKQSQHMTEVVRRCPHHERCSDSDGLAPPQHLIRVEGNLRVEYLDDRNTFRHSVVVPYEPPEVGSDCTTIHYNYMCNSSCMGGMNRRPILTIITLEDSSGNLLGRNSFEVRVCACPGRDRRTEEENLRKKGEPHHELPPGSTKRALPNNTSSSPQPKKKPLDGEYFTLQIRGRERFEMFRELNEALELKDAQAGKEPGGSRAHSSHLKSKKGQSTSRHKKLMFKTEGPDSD
Method in brief: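 NCI-H358 cells pre-induced 24 h with 10 ng/ml doxycycline for eGFP-delta133p53alpha, plated dox-free and exposed 24 h at 37C to titrated compounds. Fixed, Hoechst-stained; gated GFP peak intensity by laser scanning cytometry, normalized to DMSO (0%) and 57.5 uM 5-azacytidine (100%).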

[2] = target: Cellular tumor antigen p53 (Homo sapiens) (UniProt P04637); experiment: Primary qHTS for small molecule compounds that upregulate eGFP-tagged delta133p53alpha (in C-terminal) cells. (AID 2060324);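 further: 0% = DMSO wells and 100% = 57.5 µM 5-azacytidine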
Method in brief: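 Read-out: gated-cell GFP peak intensity (laser scanning cytometer), plate-normalized with DMSO as 0% activity, after 24 h compound exposure at 37C. Cells were C-terminal eGFP-tagged delta133p53alpha NCI-H358, doxycycline-induced (100 ng/ml, 24 h) before plating.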

[3] = target: Aldehyde dehydrogenase, mitochondrial (Homo sapiens) (UniProt P05091); experiment: qHTS for Inhibitors of the Aldehyde Dehydrogenase Family (ALDH2) Validation screens (AID 2061302; active means well fitted inhibition curve with a large enough effect; title and protocol of this record describe different tests;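 further: plate controls were DMSO vehicle for no effect and maximal DPI positive control response for full effect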)
[4] = target: Retinaldehyde dehydrogenase 3 (Homo sapiens) (UniProt P47895); experiment: qHTS for Inhibitors of the Aldehyde Dehydrogenase Family (ALDH1A3) Validation screen (AID 2061312); further: on the % scale 0 is the no-effect control and ±100 the full control effect; nearly all actives have a fitted effect of over 45% in size
[5] = target: Aldehyde dehydrogenase, mitochondrial (Homo sapiens) (UniProt P05091); experiment: qHTS for Inhibitors of the Aldehyde Dehydrogenase Family (ALDH2) Confirmatory screens (AID 2061303; active means well fitted inhibition curve with a large enough effect; title and protocol of this record describe different tests; further: nearly all actives have a fitted effect of over 45% in size; further: potency means the concentration at half of the fitted maximal effect)
[6] = qHTS for Inhibitors of the Aldehyde Dehydrogenase Family (ALDH1A2, ALDH1A3, ALDH2, ALDH3A1) (AID 2061307); further: nearly all actives have a fitted effect of over 50% in size; on Potency: test system not described further here; potency means the concentration at half of the fitted maximal effect
[7] = target: Retinaldehyde dehydrogenase 3 (Homo sapiens) (UniProt P47895); experiment: qHTS for Inhibitors of the Aldehyde Dehydrogenase Family (ALDH1A3) Confirmatory screens (AID 2061311); further: nearly all actives have a fitted effect of over 60% in size; further: potency means the concentration at half of the fitted maximal effect
[8] = target: Retinal dehydrogenase 2 (Homo sapiens) (UniProt O94788); experiment: qHTS for Inhibitors of the Aldehyde Dehydrogenase Family (ALDH1A2) Confirmation screens (AID 2061314); further: nearly all actives have a fitted effect of over 65% in size; further: potency means the concentration at half of the fitted maximal effect
[9] = target: Aldehyde dehydrogenase 1A1 (Homo sapiens) (UniProt P00352); experiment: qHTS for Inhibitors of the Aldehyde Dehydrogenase Family (ALDH1A1) Confirmatory screens (AID 2061316); further: nearly all actives have a fitted effect of over 65% in size; further: potency means the concentration at half of the fitted maximal effect
[10] = BET inhibitor-based combinations targeting novel dependencies in MECOM-rearranged (r) AML: SET-2 cell line (AID 2202231); settings: SET-2 AML cells viability, CellTiter-Glo luminescence, 48 h; viability: stronger effect = lower value, series mostly up to about 46 µM;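 further: plate controls were DMSO treated cells for no effect and wells without cells for full effect; nearly all actives have a fitted effect of over 35% in size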
Method in brief: (§1)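 Luminescent ATP readout (CellTiter-Glo) after 48 hr drug exposure gives viability. Curves span 11 concentrations and are normalized to DMSO and empty wells. Activity is reported as area under the curve and its Z-transform within each cell line.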

[11] = BET inhibitor-based combinations targeting novel dependencies in MECOM-rearranged (r) AML: OCI-AML3 cell line (AID 2202232); settings: Potency: OCI-AML3 viability;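 further: series mostly up to about 46 µM; plate controls were DMSO vehicle wells for no effect and wells without cells for full effect; nearly all actives have a fitted effect of over 35% in size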
Method in brief: as §1

[12] = BET inhibitor-based combinations targeting novel dependencies in MECOM-rearranged (r) AML: UCSD-AML1 cell line (AID 2202235);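 further: series mostly up to about 46 µM; plate controls were DMSO vehicle wells for no effect and blank wells for full effect; nearly all actives have a fitted effect of over 40% in size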
Method in brief: (§2)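 Luminescent ATP readout (CellTiter-Glo, 15 min at room temperature) after 48 hr drug exposure gave viability. Dose-response curves, normalized to DMSO and empty-well controls, were summarized as area under the curve and its mean-centred Z-score.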

[13] = BET inhibitor-based combinations targeting novel dependencies in MECOM-rearranged (r) AML: AML-191 cell line (AID 2202236;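 further: plate controls were vehicle wells for no effect and wells without cells for full effect; nearly all actives have a fitted effect of over 35% in size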)
Method in brief: as §1

[14] = BET inhibitor-based combinations targeting novel dependencies in MECOM-rearranged (r) AML: AML-194 cell line (AID 2202237;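 further: plate controls were vehicle wells for no effect and wells without cells for full effect; nearly all actives have a fitted effect of over 40% in size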)
Method in brief: as §1

[15] = BET inhibitor-based combinations targeting novel dependencies in MECOM-rearranged (r) AML: HNT-34 cell line (AID 2202234);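 further: plate controls were vehicle wells for no effect and cell-free wells for full effect; nearly all actives have a fitted effect of over 35% in size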
Method in brief: as §2

[16] = target: Aldehyde dehydrogenase, mitochondrial (Homo sapiens) (UniProt P05091); experiment: qHTS for Inhibitors of the Aldehyde Dehydrogenase Family (ALDH2) Primary screen (AID 2061308);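 further: plate controls were vehicle for no effect and reference inhibitor for full effect; nearly all actives have a fitted effect of over 55% in size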
[17] = target: Retinaldehyde dehydrogenase 3 (Homo sapiens) (UniProt P47895); experiment: qHTS for Inhibitors of the Aldehyde Dehydrogenase Family (ALDH1A3) Primary screen (AID 2061315);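 further: plate controls were DMSO vehicle for no effect and reference inhibitor for full effect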

COc1cc(C(O)CN)ccc1O (stereo not given)
inactive: activation [1] -24.3% | Potency [2] | Potency [3] | Potency [4]

O=[N+]([O-])c1ccc2nc(N3CCNCC3)ccc2c1
active: Potency [5] 398 nM and 2.51 µM | Potency [6] 14.1 µM and 12.6 µM | Potency [7] 10 µM | Potency [8] 2.51 µM and 6.31 µM | Potency [9] 15.9 µM
inactive: activation [1] -42.9% | Potency [2]

CCCN1CCC[C@H](c2cccc(O)c2)C1
inactive: activation [1] 4.78% | Potency [2] | Potency [3] | Potency [4]

O=C1C=CC(=O)C=C1
inactive: activation [1] 48.4% | Potency [2] | Potency [3] | Potency [4]

CCCN1CCO[C@@H]2c3cc(O)ccc3OC[C@H]21
inactive: activation [1] -9.95% | Potency [2] | Potency [3] | viability [10] 92% | Potency [11] | Potency [12] | Potency [13] | Potency [14]

CN1CC[C@@]2(C)c3cc(OC(=O)Nc4ccccc4)ccc3N(C)[C@@H]12
inactive: activation [1] 26.7% | Potency [2] | Potency [5]
active: Potency [6] 8.96 µM
inactive and 7.98 µM (active): Potency [7]
inactive and 5.65 µM (active): Potency [8]

C[N+]1(C)C2CCC1CC(OC(=O)c1c[nH]c3ccccc13)C2 (stereo not given)
inactive: activation [1] -13.4% | Potency [2] | Potency [4]

Oc1ccc2c3c1O[C@H]1c4oc5ccccc5c4C[C@@]4(O)C(C2)N(CC2CC2)CCC314 (stereo not given in full)
inactive: activation [1] -83.6% | Potency [2] | Potency [3] | Potency [4]

O=C1CCCN1CC#CCN1CCCC1
inactive: activation [1] -14.5% | Potency [2] | Potency [3] | Potency [4]

CCOC(=O)c1ncn2c1[C@@H]1CCCN1C(=O)c1cc(OC)ccc1-2
inactive: activation [1] 2.15% | Potency [2] | Potency [5] | Potency [6] | Potency [7] | Potency [8] | Potency [9]

O=c1[nH]c2ccccc2n1CCCN1CCC(n2c(=O)[nH]c3cc(Cl)ccc32)CC1
inactive: activation [1] 22.2% and -21.7% | Potency [2] | Potency [3] | Potency [4] | Potency [11] | Potency [15] | Potency [13] | Potency [14]

CN(N=O)c1cc(O)ccc1O
inactive: Potency [5]
active: Potency [9] 2.25 µM

CC(O)(CS(=O)(=O)c1ccc(F)cc1)C(=O)Nc1ccc(C#N)c(C(F)(F)F)c1 (stereo not given)
inactive: Potency [16] | Potency [17] | Potency [14]

C[N+]1(C)CCOC(O)(c2ccc(-c3ccc(C4(O)C[N+](C)(C)CCO4)cc3)cc2)C1 (stereo not given)
active: Potency [8] 12.7 µM
